From PubChem BioAssay (Tox21)
Records with an inconclusive call do not appear. Calls of active or inactive are those of the source. Unless noted, calls follow the shape of the dose curve; as a rule, active = well fitted curve in the direction sought with a large enough effect in the repeat runs; inconclusive = weak or mixed curves; inactive = no such curve, though single readings can be large; an effect the other way counts as inactive or inconclusive.

Key:
[1] = A CellTox Green Cytotoxicity Assay to monitor cytotoxicity in HepG2 cells - 8 hour (AID 1224890); also: nearly all actives have a fitted effect of over 45% in size
Method in brief: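 Real-time cytotoxicity: fluorescence of a cell-impermeant cyanine dye binding DNA of dead HepG2 cells, measured repeatedly (0–40 h) during compound exposure at 37 C. Cells seeded 600/well with reagent, dosed after 5 h.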

[2] = qHTS assay to identify small molecule antagonists of the androgen receptor (AR) signaling pathway using the MDA cell line in the presence of 0.5 nM R1881 - cell viability counter screen (AID 1259242); also: nearly all actives have a fitted effect of over 45% in size
Method in brief: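 Live-cell protease activity was measured by CellTiter-Fluor fluorescence after 30 min. Before that, MDA-kb2 MMTV-luciferase cells had 16 hr at 37C without CO2, exposed to test compounds and 0.5 nM R1881 final.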

[3] = target: Estrogen receptor (Homo sapiens) (UniProt P03372); test: qHTS assay to identify small molecule antagonists of the estrogen receptor alpha (ER-alpha) signaling pathway using the BG1 cell line in the presence of 0.1 nM 17-beta-estradiol (AID 1259244); also: nearly all actives have a fitted effect of over 50% in size
Method in brief: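 Luciferase luminescence (ONE-Glo, 30 min at room temperature) was read after 22 hr at 37C exposure to compounds plus 17beta-estradiol at 0.1 nM final. Cells were VM7Luc4E2 with endogenous ER-alpha and an ERE-driven luciferase, pre-cultured 5 days in hormone-depleted medium.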

[4] = qHTS assay to identify small molecule HDAC inhibitors (AID 1259364); also: top concentration of the series differs between compounds; nearly all actives have a fitted effect of over 45% in size
Method in brief: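 Luminescence read after 30 min room-temperature HDAC-Glo incubation measures cellular class I/II HDAC activity. Compounds were applied for 2 hr at 37 C to HCT-116 wild-type cells seeded the day before.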

[5] = qHTS assay to identify small molecule HDAC inhibitors - cell viability counter screen (AID 1259365); also: series mostly up to about 92 µM; nearly all actives have a fitted effect of over 50% in size
Method in brief: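 Luminescence from CellTiter-Glo, developed 30min at room temperature, reports viability of wild-type HCT-116 cells treated 2hr with compounds at 37 C and 5% CO2 after overnight plating.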

[6] = qHTS assay to identify small molecule agonists of the sonic hedgehog signaling (Shh) pathway - cell viability counter screen (AID 1259366); also: nearly all actives have a fitted effect of over 50% in size
Method in brief: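 Cytotoxicity counter screen run in the same wells as the Shh reporter assay. NIH/3T3 cells carrying a Gli1 response element–driven luciferase were treated with DMSO-dissolved compounds for 24hr, and live-cell protease activity was measured with CellTiter-Fluor.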

[7] = qHTS assay to identify small molecule antagonists of the sonic hedgehog signaling (Shh) pathway - cell viability counter screen (AID 1259367); also: nearly all actives have a fitted effect of over 55% in size
Method in brief: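 Viability was read by CellTiter-Fluor fluorescence in the same wells, reagent added 23 hr into compound treatment and incubated 1 hr at 37C. The 3T3 Gli1-Luc reporter cells (2,000/well) received conditioned medium after compound and ran 24 hr.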

[8] = qHTS assay to identify small molecule agonists of the sonic hedgehog signaling (Shh) pathway (AID 1259368; calls by dose curve;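 also: NIH/3T3-derived 3T3Gli1-Luc cells carrying a stable Gli1-driven firefly luciferase reporter; series mostly up to about 92 µM; nearly all actives have a fitted effect of over 15% in size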)
Method in brief: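 Luminescence was read after 30 min at room temperature with luciferase reagent. Before that, 3T3Gli1-Luc cells (NIH/3T3 clone, stable Gli1-Luc reporter; 2,000/well) were exposed to compounds for 24 hr at 37C, 5% CO2, compounds being added 4 hr post-plating.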

[9] = qHTS assay to identify small molecule antagonists of the sonic hedgehog signaling (Shh) pathway (AID 1259369; calls by dose curve; also: nearly all actives have a fitted effect of over 45% in size; also: potency is read from the fitted curve at half-maximal effect)
Method in brief: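 Antagonist mode: compound added to 3T3 Gli1-Luc cells followed by conditioned-medium stimulation, 24 h at 37 C, 5% CO2. Inhibition taken as loss of Gli1-driven luciferase luminescence.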

[10] = qHTS assay to identify small molecule agonists of the androgen receptor (AR) signaling pathway in the presence of an antagonist - cell viability counter screen (AID 1259379);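 also: MDA-kb2 human breast cancer cells carrying an MMTV luciferase reporter; series mostly up to about 92 µM; nearly all actives have a fitted effect of over 25% in size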
Method in brief: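 Cytotoxicity counter-screen run in the same wells as the nilutamide-challenged (3.0 µM final) AR agonist assay in MDA-kb2 cells. Compounds tested at 15 concentrations for 16 h, 37 °C without CO2; CellTiter-Fluor fluorescence read.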

[11] = qHTS assay to identify small molecule antagonists of the estrogen receptor beta (ER-beta) signaling pathway - cell viability counter screen (AID 1259382);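 also: HEK293T cells carrying ER-beta-UAS-bla reporter stimulated with estradiol; series mostly up to about 92 µM; nearly all actives have a fitted effect of over 55% in size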
Method in brief: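 Cytotoxicity was measured in the same wells by CellTiter-Glo luminescence after 30 min at room temperature. Cells were ER-beta-bla HEK293T in charcoal-stripped serum, given compound together with 1 nM E2 and incubated 16 h at 37C.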

[12] = target: Estrogen receptor (Homo sapiens) (UniProt P03372); test: qHTS assay to identify small molecule agonists of the estrogen receptor alpha (ER-alpha) signaling pathway in the presence of an antagonist (AID 1259383; calls by dose curve; also: top concentration of the series differs between compounds; nearly all actives have a fitted effect of over 15% in size)
Method in brief: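 Agonist-mode confirmation run in the presence of 10.0nM (final) ICI-182,780 antagonist. The reporter was ERE-driven luciferase in VM7Luc4E2 cells, grown in charcoal-stripped serum. Cells were exposed to 15-concentration compound series for 22hr, then ONE-Glo luminescence was read.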

[13] = qHTS assay to identify small molecule antagonists of the estrogen receptor alpha (ER-alpha) signaling pathway using the BG1 cell line in the presence of 0.1 nM 17-beta-estradiol - cell viability counter screen (AID 1259241); also: nearly all actives have a fitted effect of over 40% in size
Method in brief: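 VM7Luc4E2, 4,000 cells/well, phenol red-free medium + 10% charcoal-stripped FBS; 24 hr plating; cpd + 0.1 nM E2 final, 22 hr 37C/5% CO2; CellTiter-Fluor 30 min, fluorescence.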

[14] = target: Estrogen receptor beta (Homo sapiens) (UniProt Q92731); test: qHTS assay to identify small molecule agonists of the estrogen receptor beta (ER-beta) signaling pathway (AID 1259377; active = well fitted activation curve with a large enough effect in the signal ratio in the repeat runs, not every such curve was filed as active; the % refers to the signal ratio)
Method in brief: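 HEK293T ER-beta-UAS-bla; 2% charcoal-stripped FBS; cells pre-incubated 6 hr, compound 16 hr, 37C/5% CO2; LiveBLAzer B/G FRET substrate 2 h RT; fluorescence intensity read.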

[15] = target: Estrogen receptor beta (Homo sapiens) (UniProt Q92731); test: qHTS assay to identify small molecule antagonists of the estrogen receptor beta (ER-beta) signaling pathway (AID 1259378; active = well fitted inhibition curve with a large enough effect in the signal ratio in the repeat runs, not every such curve was filed as active; the % refers to the signal ratio)
Method in brief: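 Antagonist mode: compounds added to beta-lactamase reporter HEK293T ER-beta-UAS cells stimulated with E2 (1nM final), 16 hr at 37C. LiveBLAzer B/G FRET substrate, 2 hours room temperature, fluorescence read-out.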

[16] = qHTS assay to identify small molecule agonists of the estrogen receptor beta (ER-beta) signaling pathway - cell viability counter screen (AID 1259380); also: nearly all actives have a fitted effect of over 30% in size
Method in brief: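 Cell viability counter screen: CellTiter-Glo luminescence (30 min, room temperature) measured in the same wells as the beta-lactamase readout, after 16 hr compound exposure at 37C of ER-beta-bla HEK293T cells in 2% charcoal-stripped FBS medium.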

[17] = qHTS assay to identify small molecule agonists or antagonists of the thyroid stimulating hormone receptor (TSHR) signaling pathway - wild type cell line counter screen (AID 1259384; calls by dose curve)
Method in brief: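 Counter screen in untransfected Hek293: compounds (15-point titration, triplicate) plus phosphodiesterase inhibitor Ro20-1724 added after 18 h plating; 30 min RT. Intracellular cAMP via competitive d2/cryptate immunoassay, 1 h incubation.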

[18] = target: Androgen receptor (Homo sapiens) (UniProt P10275); test: qHTS assay to identify small molecule agonists of the androgen receptor (AR) signaling pathway in the presence of an antagonist (AID 1259381; calls by dose curve; also: nearly all actives have a fitted effect of over 15% in size)
Method in brief: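 Agonist-mode confirmation run against 3.0 uM final nilutamide: compounds titrated at 15 concentrations onto MDA-kb2 MMTV-luciferase reporter cells. Luminescence measured with ONE-Glo following 16 hr incubation, 37C, 0% CO2.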

[19] = qHTS assay to identify small molecule phospholipidosis (PLD) inducers (AID 1259344; active = well fitted curve in the direction sought with a large enough effect; an effect the other way counts as inactive or inconclusive)
Method in brief: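 Phospholipid accumulation was scored by imaging: fixed, Hoechst-counterstained HepG2 cells stained with LipidTOX Red after 24 h compound exposure at 37 C. Read-outs were pit count and pit intensity per well or per cell, with amiodarone and DMSO controls.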
% is scaled to controls: 0 for no effect and ±100 for the full control effect.

Chain of Estrogen receptor (Homo sapiens) (P03372 whole entry, looked up): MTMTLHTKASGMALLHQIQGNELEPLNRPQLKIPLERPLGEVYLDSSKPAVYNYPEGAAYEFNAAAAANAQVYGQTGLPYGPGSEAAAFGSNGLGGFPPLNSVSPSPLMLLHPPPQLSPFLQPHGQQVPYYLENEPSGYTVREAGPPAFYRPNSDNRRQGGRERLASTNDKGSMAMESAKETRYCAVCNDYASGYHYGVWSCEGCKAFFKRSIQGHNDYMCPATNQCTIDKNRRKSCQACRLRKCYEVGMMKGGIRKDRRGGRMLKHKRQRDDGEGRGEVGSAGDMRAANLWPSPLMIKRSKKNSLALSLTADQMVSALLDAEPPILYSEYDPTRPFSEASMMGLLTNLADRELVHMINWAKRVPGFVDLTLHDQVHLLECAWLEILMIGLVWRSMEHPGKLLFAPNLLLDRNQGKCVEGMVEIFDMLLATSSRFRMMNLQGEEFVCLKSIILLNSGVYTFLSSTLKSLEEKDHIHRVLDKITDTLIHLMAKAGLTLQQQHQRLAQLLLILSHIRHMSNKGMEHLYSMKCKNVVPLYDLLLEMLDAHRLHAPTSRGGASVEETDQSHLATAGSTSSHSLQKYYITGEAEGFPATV
Chain of Estrogen receptor beta (Homo sapiens) (Q92731 whole entry, looked up): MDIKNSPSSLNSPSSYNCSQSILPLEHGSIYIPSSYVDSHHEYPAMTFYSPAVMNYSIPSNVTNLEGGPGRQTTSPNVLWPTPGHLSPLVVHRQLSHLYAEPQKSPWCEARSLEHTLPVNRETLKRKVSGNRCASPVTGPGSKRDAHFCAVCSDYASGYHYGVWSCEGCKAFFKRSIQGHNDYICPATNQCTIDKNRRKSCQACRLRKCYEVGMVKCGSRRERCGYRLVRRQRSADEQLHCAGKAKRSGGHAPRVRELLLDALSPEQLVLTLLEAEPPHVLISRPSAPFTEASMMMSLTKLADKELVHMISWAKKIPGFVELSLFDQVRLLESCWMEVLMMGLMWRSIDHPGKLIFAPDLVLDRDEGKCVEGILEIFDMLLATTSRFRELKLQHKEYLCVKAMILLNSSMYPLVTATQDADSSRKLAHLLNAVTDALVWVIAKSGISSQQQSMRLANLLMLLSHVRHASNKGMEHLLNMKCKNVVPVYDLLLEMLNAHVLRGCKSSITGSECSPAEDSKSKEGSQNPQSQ
Chain of Androgen receptor (Homo sapiens) (P10275 whole entry, looked up): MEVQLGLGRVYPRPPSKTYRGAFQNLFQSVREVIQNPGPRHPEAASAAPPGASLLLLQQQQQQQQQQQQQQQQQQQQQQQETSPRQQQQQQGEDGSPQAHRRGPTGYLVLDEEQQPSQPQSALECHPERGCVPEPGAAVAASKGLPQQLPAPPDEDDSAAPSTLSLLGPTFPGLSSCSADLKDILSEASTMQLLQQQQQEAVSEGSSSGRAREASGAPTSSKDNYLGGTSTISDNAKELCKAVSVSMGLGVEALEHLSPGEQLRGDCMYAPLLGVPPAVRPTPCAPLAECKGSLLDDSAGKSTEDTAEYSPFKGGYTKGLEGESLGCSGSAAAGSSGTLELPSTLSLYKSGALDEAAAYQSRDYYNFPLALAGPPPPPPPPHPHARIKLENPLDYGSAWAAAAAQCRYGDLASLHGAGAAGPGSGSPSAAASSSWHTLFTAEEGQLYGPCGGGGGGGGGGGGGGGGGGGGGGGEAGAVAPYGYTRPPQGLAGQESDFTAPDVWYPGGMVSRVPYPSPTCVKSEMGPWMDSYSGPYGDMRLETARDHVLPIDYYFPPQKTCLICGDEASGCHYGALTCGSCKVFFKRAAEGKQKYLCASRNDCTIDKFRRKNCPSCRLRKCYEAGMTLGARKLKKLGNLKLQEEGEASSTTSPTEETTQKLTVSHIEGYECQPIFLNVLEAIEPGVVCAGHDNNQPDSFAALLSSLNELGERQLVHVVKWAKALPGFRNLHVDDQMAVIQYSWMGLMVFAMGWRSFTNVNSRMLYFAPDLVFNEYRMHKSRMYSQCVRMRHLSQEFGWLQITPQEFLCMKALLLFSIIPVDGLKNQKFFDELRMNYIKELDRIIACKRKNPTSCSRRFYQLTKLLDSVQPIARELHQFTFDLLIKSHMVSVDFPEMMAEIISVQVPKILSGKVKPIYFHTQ

C1=COCCC1
inactive: Potency [1] | Potency [2] | Potency [3] | Potency [4] | outcome [5] | Potency [6] | Potency [7] | Potency [8] | Potency [9] | Potency [10] | Potency [11] | Potency [12]

CC(C)=CCC[C@H](C)CCO
inactive: Potency [13] | Potency [2] | Potency [3] | Potency [4] | outcome [5] | Potency [6] | Potency [7] | Potency [8] | Potency [9] | Potency [14] | Potency [15] | Potency [10] | Potency [16] | Potency [11] | Potency [12] | outcome [17]

Cc1ccc(NC(=O)c2ccc(CN3CCN(C)CC3)cc2)cc1Nc1nccc(-c2cccnc2)n1
inactive: Potency [1] | Potency [4] | outcome [5] | Potency [8] | Potency [10] | Potency [18] | Potency [11] | Potency [12] | outcome [17]
active: Potency [9] 2.66 µM

CC(C)Cc1nccs1
inactive: Potency [1] | Potency [2] | Potency [4] | outcome [5] | Potency [6] | Potency [7] | Potency [8] | Potency [9] | Potency [14] | Potency [15] | Potency [10] | Potency [16] | Potency [11] | outcome [17]

C[C@H]1C[C@H]2[C@@H]3CCC4=CC(=O)C=C[C@]4(C)[C@@]3(F)[C@@H](O)C[C@]2(C)[C@@]1(O)C(=O)COP(=O)(O)O
inactive: Potency [1] | Potency [3] | Potency [4] | outcome [5] | Potency [6] | Potency [7] | Potency [8] | Potency [14] | Potency [15] | Potency [10] | Potency [16] | Potency [11] | Potency [12] | outcome [17]

O=C(OCCCCCOC(=O)c1ccccc1)c1ccccc1
inactive: Potency [1] | Potency [3] | Potency [4] | outcome [5] | Potency [6] | Potency [7] | Potency [8] | Potency [9] | Potency [10] | Potency [16] | Potency [11] | Potency [12] | outcome [17]

COC=O
inactive: cytotoxicity increase [1] -0.393% [at 6.97 µM] | viability change, negative = cytotoxic [2] 2.17% [at 8.39 µM] | activity change, negative = inhibition [3] -1.73% [at 8.39 µM] | activity change, negative = inhibition [4] 0.883% [at 8.39 µM] | activity change, negative = cytotoxicity [5] -4.91% [at 8.39 µM] | viability change, negative = cytotoxic [6] 14% [at 8.39 µM] | activity change [8] -3.86% [at 8.39 µM, stronger effect = higher value] | activity change, negative = inhibition [9] 0% [at 8.39 µM] | activation [14] 8.91% [at 8.39 µM] | activity, negative = inhibition [15] 1.13% [at 8.39 µM] | activity change, negative = cytotoxicity [10] 0.257% [at 8.39 µM] | activity change, negative = cytotoxicity [11] 10.9% [at 8.39 µM] | activation [12] 1.27% [at 8.39 µM] | cAMP activity change [17] -7.06% [at 8.39 µM]

CC(=O)Nc1ccn(C2COC(COC(=O)c3ccccc3)O2)c(=O)n1 (stereo not given)
inactive: Potency [1] | PLD induction [19] 1.43% [at 1.53 µM] | Potency [4] | outcome [5] | Potency [6] | Potency [7] | Potency [8] | Potency [9] | Potency [14] | Potency [15] | Potency [10] | Potency [16] | Potency [11] | outcome [17]

O=C(Cl)c1cc(Cl)cc(Cl)c1
inactive: Potency [1] | Potency [3] | Potency [4] | outcome [5] | Potency [6] | Potency [7] | Potency [8] | Potency [14] | Potency [15] | Potency [16] | Potency [11] | Potency [12] | outcome [17]
